{
  "source": "PubChem BioAssay (Tox21)",
  "note": "Values joined by “and” are separate entries in the source; they are usually repeats but may differ in a detail not shown here. Equal values may be shown once. Inconclusive results are not listed. Entries that show only a call come without a potency. Some compounds were tested as several samples or in several runs, with calls that do not always agree. Active and inactive are the calls of the source. Calls follow the shape of the dose curve; as a rule, active = well fitted inhibition curve with a large enough effect in the repeat runs; inconclusive = weak or mixed curves, or effect the other way; inactive = no such curve, though single readings can be large or run the other way. Potency is read from the fitted curve at half-maximal effect.",
  "data": [
    {"target": "Nuclear receptor subfamily 1 group I member 3 (Homo sapiens) (UniProt Q14994)", "sequence (Q14994 whole entry, looked up)": "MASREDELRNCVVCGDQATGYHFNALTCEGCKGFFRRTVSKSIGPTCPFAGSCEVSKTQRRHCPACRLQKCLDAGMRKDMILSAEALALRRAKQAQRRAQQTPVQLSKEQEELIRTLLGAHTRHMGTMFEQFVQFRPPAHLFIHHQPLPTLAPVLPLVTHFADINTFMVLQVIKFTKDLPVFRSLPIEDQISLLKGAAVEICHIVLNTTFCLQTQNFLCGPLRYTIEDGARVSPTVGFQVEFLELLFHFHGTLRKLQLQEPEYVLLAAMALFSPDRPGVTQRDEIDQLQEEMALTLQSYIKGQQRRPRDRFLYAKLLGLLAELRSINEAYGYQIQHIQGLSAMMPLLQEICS", "experiment": "qHTS assay to identify small molecule antagonists of the constitutive androstane receptor (CAR) signaling pathway (AID 1224838);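 also: HepG2 cells stably expressing hCAR with CYP2B6 luciferase reporter stimulated by CITCO; nearly all actives have a fitted effect of over 40% in size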", "settings": "HepG2-CYP2B6-hCAR luciferase, CITCO-stimulated, 24 h; series mostly up to 92.4 µM; activity, negative = inhibition: at the top concentration", "source_text": "U.S. Tox21 Program National Center for Advancing Translational Sciences [NCATS] NIH Chemical Genomics Center [NCGC] U.S. Environmental Protection Agency [EPA] National Institutes of Environmental Health Sciences [NIEHS] National Toxicology Program [NTP] U.S. Food and Drug Administration [FDA] Tox21 Assay Overview: The constitutive androstane receptor (CAR) is a nuclear receptor which regulates multiple drug metabolizing enzymes (DMEs) and transporters. Activating CAR will generally increase the transcription and subsequent translation of CYP2B6 and CYP3A4. These two DMEs represent about 50% of the drug metabolizing potential in the body. When CAR is deactivated, the metabolizing potential in the body will decrease, subsequently increasing the toxicity in the body or lowering the therapeutic potential of a pro-drug. Recently, there have also been studies performed indicating CARs role in energy metabolism and cancer therapy. Therefore, inhibiting CARs activity could have a potential effect on diabetes and cancer. Identifying environmental toxins and compounds which modulate CAR, through the use of the Tox21 10K compound collection, will be an important step in determining the toxicity and potential therapeutic effects these factors will have on the human body.\nTox21 Assay Protocol Summary: A double-stable (hCAR and CYP2B6-2.2kb) transfected cell line, derived from human hepatoma (HepG2) cells, was utilized for the duration of the quantitative high-throughput screens. The HepG2-CYP2B6-hCAR cells suspended in DMEM culture medium supplemented with 10% FBS, 5 ug/mL blasticidin, 0.5 mg/mL geneticin, 100 U/mL penicillin and 100 ug/mL streptomycin were dispensed at 2500 cells/4 uL/well in 1536-well white solid bottom plates using a Multidrop Combi. After the assay plates were incubated at 37 C/5% CO2 for 4 hrs, 23 nL of compounds at 15 concentrations (from 5-48 columns) or positive control (from 1 to 4 columns) were transferred to the assay plates using a Pintool station. One uL of CITCO, was added using a Flying Reagent Dispenser to generate a final concentration of 50 nM CITCO inside each well. After a 24 hr incubation period at 37 C/5% CO2, four uL of ONE-Glo reagent was added into the assay plates using a Flying Reagent Dispenser. After a 30 min incubation period at room temperature, the luminescence intensity in the assay plates was measured using a ViewLux plate reader.", "values": [
      {"smiles": "CCN(Cc1c(F)cccc1Cl)c1c([N+](=O)[O-])cc(C(F)(F)F)cc1[N+](=O)[O-]", "activity, negative = inhibition": "-2.16% (inactive)"},
      {"smiles": "CC(C)C(=O)Nc1ccc([N+](=O)[O-])c(C(F)(F)F)c1", "Potency": "inactive"},
      {"smiles": "Cn1c(=O)c2c(ncn2C)n(C)c1=O", "Potency": "inactive"},
      {"smiles": "COc1cccc(O)c1O", "activity, negative = inhibition": "28.7% (inactive)"},
      {"smiles": "Cc1ncc([N+](=O)[O-])n1C", "Potency": "inactive"},
      {"smiles": "C=CCc1ccc(O)c(OC)c1", "Potency": "inactive"},
      {"smiles": "NS(=O)(=O)O", "Potency": "inactive"},
      {"smiles": "CCCCCCCCCCCCCCCC[N+](C)(C)Cc1ccccc1", "activity, negative = inhibition": "-5.34% [at 42.5 µM] (inactive)"},
      {"smiles": "CCCC[P+](CCCC)(CCCC)CCCC", "Potency": "inactive"},
      {"smiles": "COc1ccc2c(c1)c(CC(=O)O)c(C)n2C(=O)c1ccc(Cl)cc1", "Potency": "inactive"},
      {"smiles": "CN(C)CCOC(C)(c1ccccc1)c1ccccn1", "note": "(stereo not given)", "Potency": "inactive"},
      {"smiles": "Cc1cc(=O)oc2cc(O)ccc12", "Potency": "inactive"},
      {"smiles": "O=C(O)CC(O)C(=O)O", "note": "(stereo not given)", "Potency": "inactive"},
      {"smiles": "O=C1NC(=O)C(c2ccccc2)(c2ccccc2)N1", "Potency": "inactive"},
      {"smiles": "CC(C)c1c(C(=O)Nc2ccccc2)c(-c2ccccc2)c(-c2ccc(F)cc2)n1CC[C@@H](O)C[C@@H](O)CC(=O)O", "Potency": "inactive"},
      {"smiles": "CN1CCC[C@H]1c1cccnc1", "Potency": "inactive"},
      {"smiles": "C=C1CC[C@H](O)C/C1=C\\C=C1/CCC[C@]2(C)[C@@H]([C@H](C)CCCC(C)C)CC[C@@H]12", "activity, negative = inhibition": "9.28% (inactive)"},
      {"smiles": "O=c1[nH]cnc2c1ncn2[C@H]1CC[C@@H](CO)O1", "Potency": "inactive"},
      {"smiles": "CCCCCCCCCCCC[N+](C)(C)Cc1ccccc1", "Potency": "83.6 µM (active) and 29.8 µM (active)"},
      {"smiles": "O=CC(=O)c1ccccc1", "Potency": "68.7 µM (active)"},
      {"smiles": "CN(N=O)C(=O)N[C@@H]1[C@@H](O)[C@H](O)[C@@H](CO)O[C@@H]1O", "Potency": "inactive"},
      {"smiles": "CCCCOC(=O)c1ccc(O)cc1", "Potency": "inactive"},
      {"smiles": "CN(C)C(=O)Nc1ccc(Cl)c(Cl)c1", "Potency": "inactive"},
      {"smiles": "CN(C)C(=S)SC(=S)N(C)C", "Potency": "1.25 µM (active) and 1.54 µM (active) and 2.37 µM (active)"},
      {"smiles": "Cc1cc(C)nc(NS(=O)(=O)c2ccc(N)cc2)n1", "Potency": "inactive"},
      {"smiles": "COc1ccc2cc(S(=O)(=O)N[C@H](CC(=O)N[C@H](Cc3ccc(CN4[C@H](C)CCC[C@@H]4C)cc3)C(=O)N(C)C(C)C)c3ccc4c(c3)OCO4)ccc2c1", "Potency": "41 µM (active)"},
      {"smiles": "C[C@](N)(Cc1ccc(O)c(O)c1)C(=O)O", "Potency": "inactive"},
      {"smiles": "CN[C@H]1CC[C@@H](c2ccc(Cl)c(Cl)c2)c2ccccc21", "activity, negative = inhibition": "16% [at 42.5 µM] (inactive)"},
      {"smiles": "O=C1OC2(c3ccccc31)c1cc(Br)c(O)c(Br)c1Oc1c2cc(Br)c(O)c1Br", "activity, negative = inhibition": "-14.2% [at 42.5 µM] (inactive)"},
      {"smiles": "C=C(C)C(=O)OCC(C)O", "note": "(stereo not given)", "Potency": "inactive"},
      {"smiles": "Nc1c(N=Nc2ccc(-c3ccc(N=Nc4cc(S(=O)(=O)O)c5ccccc5c4N)cc3)cc2)cc(S(=O)(=O)O)c2ccccc12", "Potency": "27.3 µM (active)"},
      {"smiles": "O=C1O[C@H]([C@@H](O)CO)C(O)=C1O", "Potency": "inactive"},
      {"smiles": "CC(=O)CCC(=O)O", "Potency": "inactive"},
      {"smiles": "Nc1ccc(S(N)(=O)=O)cc1", "Potency": "27.4 µM (active) and inactive"},
      {"smiles": "CCCCCCc1ccc(O)cc1O", "Potency": "inactive"},
      {"smiles": "CCc1nc(N)nc(N)c1-c1ccc(Cl)cc1", "Potency": "1.75 µM (active) and 3.06 µM (active)"},
      {"smiles": "NC(=O)c1cccnc1", "Potency": "inactive"},
      {"smiles": "CN1[C@@H]2CC(OC(=O)[C@H](CO)c3ccccc3)C[C@H]1[C@@H]1O[C@@H]12", "note": "(stereo not given in full)", "Potency": "inactive"},
      {"smiles": "O=C(Nc1ncc([N+](=O)[O-])s1)c1cccs1", "activity, negative = inhibition": "30.8% [at 42.5 µM] (inactive)"},
      {"smiles": "Nc1ccc2c(c1)CN1C(=O)c3ccccc3C1=N2", "activity, negative = inhibition": "-44.6% [at 19 µM] (inactive)"}
    ]}
  ]
}
